Molecules are shown by their SMILES. Screen size: about 64,000 compounds; about 1,900 (3%) were called active.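 The calls were made as follows: active = fluorescence rise, raw or as B-score row- and column-corrected plate score, outside the 99.7% band of its plate's samples, either direction; inactive = the rest.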 Shown is part of a subset that was picked to be rich in actives.

The test concerns Muscarinic acetylcholine receptor M1. Nature of the test: M1 muscarinic receptor agonists, primary screen, CHO-M1 cells, Fluo-4 calcium, agonist mode (AID 626). As to conditions: Fluo-4 calcium fluorescence, at 10 µM, stronger effect = higher value.
As for `O=C(c1cc2nc(-c3ccccc3)cc(-c3ccccc3)n2n1)N1CCC2(CC1)OCCO2`, the B-score is 6.7 (active). The result for `O=C(c1cc(-c2ccncc2)nc2ccccc12)N1CCC2(CC1)OCCO2` reads 0.114 (inactive). To `Cc1ccc(P(=S)(c2ccc(C)o2)N2CCOCC2)o1` belongs 0.695 (inactive). The result for `Cn1c(C(=O)N2CCC(C(=O)N3CCC4(CC3)OCCO4)CC2)cc2sccc21` reads -0.378 (inactive); that for `Cc1cccc(-n2c(C)nc3cc(C(=O)N4CCC5(CC4)OCCO5)ccc32)c1`, -0.0322 (inactive).

The values above are taken from PubChem BioAssay AID626 (Vanderbilt High Throughput Screening Facility, 2007).
